Among the test systems are HCT-15 colon; HT29 colon; SNB-75 CNS; U251 CNS; PC-3 prostate; SK-MEL-5 melanoma; UACC-62 melanoma; LOX IMVI melanoma; SK-MEL-2 melanoma; SN12C renal; UO-31 renal; TK-10 renal; CAKI-1 renal; A498 renal; CCRF-CEM leukemia; MOLT-4 leukemia; SNB-19 CNS; EKVX NSCLC; ACHN renal; SK-MEL-28 melanoma.
Common to all, as to experiment: NCI-60 one-dose screen, 48 h (100 = growth as untreated, 0 = no growth, -100 = all killed)
Common to all, as to conditions: 10 µM unless noted

Values joined by “and” are separate entries in the source; they are usually repeats but may differ in a detail not shown here. Equal values may be shown once. About 83,000 compounds went through this panel and 20% of them were active in at least one assay; those are over-represented in the sample as a whole.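 The test compound was applied at a single concentration to cells in 96-well plates for 48 hours, and percent growth was recorded.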 A number with no mark means an inactive call. Active and inactive are the calls of the source. Rule for the calls: active = growth percent below 10; inactive = the rest.

Here are results for 5 compounds from PubChem BioAssay (NCI).

Turning to `N#C/C(=C1C=C/C(=N/O)C(Br)=C/1)c1ccccc1`, the growth was 23.1% with HCT-15 colon; 8.98% (active) with HT29 colon; 23% with SNB-75 CNS; 26.5% in the assay with U251 CNS; 4.02% (active) in the assay on PC-3 prostate; 53.6% with SK-MEL-5 melanoma. The growth in the assay on UACC-62 melanoma is 33.1%; with LOX IMVI melanoma, 1.02% (active); with SK-MEL-2 melanoma, -22.3% (active); in the assay with SN12C renal, 32.7%; in the assay with UO-31 renal it was 36.7%; with TK-10 renal, 45%. Besides, the growth in the assay with CAKI-1 renal is 15.1%; with A498 renal, 63.7%; with CCRF-CEM leukemia, 4.04% (active); in the assay on MOLT-4 leukemia, 18.5%.
Turning to `CCN(CC)CCc1nc(-c2ccccc2)no1`, the growth is 64.3% and 93.3% in the assay on HT29 colon; 82.1% and 72.2% in the assay on SNB-75 CNS; 89.7% and 94.2% in the assay with SNB-19 CNS; 52.7% and 99.4% in the assay with U251 CNS; 81.3% and 96.7% in the assay with PC-3 prostate; 84.6% and 116% with SK-MEL-5 melanoma. The growth with UACC-62 melanoma was 77% and 95.9%; in the assay with LOX IMVI melanoma, 63.9% and 94.6%; in the assay on SK-MEL-2 melanoma, 98% and 104%; in the assay with EKVX NSCLC it was 90.6% and 98.4%; in the assay with SN12C renal, 68% and 80.8%; in the assay with UO-31 renal, 65.9% and 68.2%. Further, the growth is 85.1% and 107% in the assay on TK-10 renal; 83.2% and 110% with ACHN renal; 92.3% and 88.2% in the assay with CAKI-1 renal; 108% and 110% with A498 renal; 44.2% and 90.8% with CCRF-CEM leukemia; 101% in the assay on MOLT-4 leukemia.
For the compound `COc1ccc2nc(Cl)cc(C)c2c1`, the growth in the assay with HT29 colon was 101% and 105%; in the assay with SNB-75 CNS, 99.2% and 98.3%; with SNB-19 CNS, 98.1% and 111%; with U251 CNS it was 98.9% and 108%; in the assay with PC-3 prostate it was 99.2% and 82.3%; in the assay on SK-MEL-5 melanoma, 98.8% and 120%. For the same compound, the growth is 94.4% and 95.2% with UACC-62 melanoma; 105% and 113% with LOX IMVI melanoma; 104% and 118% with SK-MEL-28 melanoma; 99.6% in the assay with SK-MEL-2 melanoma; 80.4% and 97.6% with EKVX NSCLC; 107% and 103% in the assay with SN12C renal. For the same compound, the growth in the assay on UO-31 renal was 84.9% and 107%; in the assay on TK-10 renal, 73.7% and 78.9%; in the assay on CAKI-1 renal it was 85.6%; in the assay on A498 renal it was 86% and 83.4%; with CCRF-CEM leukemia, 100% and 88.9%; in the assay on MOLT-4 leukemia, 100% and 76.5%.
Consider `O=C(N/N=C/c1ccccc1)N/N=C/c1ccccc1`, for which the growth with HCT-15 colon is 104% and 103%; in the assay with HT29 colon, 109% and 105%; with SNB-75 CNS, 103% and 88%; in the assay with U251 CNS it was 114% and 97.8%; with PC-3 prostate, 97.7%; in the assay on SK-MEL-5 melanoma, 106% and 94.5%. The growth was 101% with UACC-62 melanoma; 117% and 103% in the assay on LOX IMVI melanoma; 121% and 113% in the assay on SK-MEL-28 melanoma; 123% and 119% in the assay on SK-MEL-2 melanoma; 104% and 101% with EKVX NSCLC; 103% and 114% in the assay on SN12C renal. Moreover, the growth in the assay with TK-10 renal was 119% and 110%; with ACHN renal, 109% and 111%; in the assay with CAKI-1 renal, 92.2% and 114%; in the assay on A498 renal, 61.3%; in the assay with CCRF-CEM leukemia, 98.6% and 102%; with MOLT-4 leukemia, 91.8% and 113%.
With `CCCCOc1cc(C(=O)NCCN(CC)CC)c2ccccc2n1`, the growth in the assay on HCT-15 colon was 96.5% and 100%; in the assay with HT29 colon, 57.7% and 92.4%; in the assay on SNB-75 CNS, 75.2% and 88.9%; with U251 CNS it was 83.4% and 92.2%; in the assay on PC-3 prostate, 73.9% and 96%; in the assay with SK-MEL-5 melanoma it was 86.4% and 94.5%. Also, the growth with UACC-62 melanoma is 95.6% and 90.1%; in the assay with LOX IMVI melanoma, 88.4% and 110%; with SK-MEL-2 melanoma, 120% and 99.6%; in the assay with EKVX NSCLC, 74.9%; with SN12C renal, 86.7% and 93.5%; with UO-31 renal, 59.1% and 78%. Moreover, the growth in the assay with TK-10 renal is 100%; with ACHN renal, 90.1% and 99.7%; in the assay with CAKI-1 renal it was 73.6% and 92.8%; with A498 renal, 81.1% and 95.4%; in the assay on CCRF-CEM leukemia it was 89.4%; in the assay on MOLT-4 leukemia, 98% and 101%.
